# Screening results from PubChem BioAssay.
# Vc quorum ag: induces V. cholerae light production without autoinducers. 0.16% of 350,000 active. V. cholerae BH1578 lux reporter, luminescence, 6 h. activation, % at 18.7 µM; in the data active means activation mostly above about 9.7%, no sharp cut-off
# SARS 3CLpro inh: SARS-CoV 3CLpro protease inhibition; AID 1706; P0C6X7; 0.14% of 290,000 active; inhibition, % at 6 µM; recombinant SARS-CoV 3CLpro, quenched FRET peptide cleavage; in the data active means inhibition above about 12%
# GDH-TPI counter-1: counter-screen for M. tuberculosis FBA inhibitors: GDH-TPI coupled enzymes. GDH-TPI coupled enzyme counterscreen, NADH absorbance. inhibition, % at 4.8 µM. 1.2% of 360,000 active; in the data active means inhibition above about 30%;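 further: 0% = DMSO wells and 100% = wells lacking the enzyme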
# PrPC surface inh: reduces human prion protein on the cell surface | P04156 | cell surface PrPC, TR-FRET read-out | inhibition, % at 13.8 µM | 0.43% of 370,000 active; in the data active means inhibition above about 24%; further: 0% = median of the test wells and 100% = reference compound wells
# FBA Mtb inh: inhibits M. tuberculosis FBA enzyme; P9WQA3; 2.3% of 360,000 active; inhibition, % at 1 µM; AID 588726; purified M. tuberculosis FBA, fluorescence read-out;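 further: 0% = vehicle and 100% = reference inhibitor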
# Target sequence (P9WQA3 whole entry, looked up): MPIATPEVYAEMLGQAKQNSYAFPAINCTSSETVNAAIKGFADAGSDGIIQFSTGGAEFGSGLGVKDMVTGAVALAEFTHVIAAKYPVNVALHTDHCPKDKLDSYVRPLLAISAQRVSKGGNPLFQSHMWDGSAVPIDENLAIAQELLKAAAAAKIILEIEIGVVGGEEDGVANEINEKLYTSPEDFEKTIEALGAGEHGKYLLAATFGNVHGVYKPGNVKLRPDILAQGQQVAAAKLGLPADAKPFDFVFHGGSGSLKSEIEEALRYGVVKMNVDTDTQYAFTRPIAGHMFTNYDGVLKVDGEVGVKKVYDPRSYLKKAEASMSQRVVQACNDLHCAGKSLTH
# Mtb FBA inh conf: confirmation of M. tuberculosis fructose-bisphosphate aldolase inhibitors. shares compounds with FBA Mtb inh. purified M. tuberculosis FBA, fluorescence read-out. inhibition, % at 1 µM. 78% of 5,600 active. AID 651616;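 further: 0% = vehicle wells and 100% = reference inhibitor wells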
# GDH-TPI counter-2: GDH-TPI inhibition counter-screen for FBA inhibitors. 81% of 5,600 active. shares compounds with FBA Mtb inh. inhibition, % at 1 µM. AID 652141. GDH-TPI coupled enzyme counterscreen, fluorescence; in the data active means inhibition above about 10%
# GDH-TPI DR: counter-screen for M. tuberculosis FBA inhibitors: GDH-TPI dose response | 79% of 170 active | IC50, µM | GDH-TPI coupled enzyme assay, fluorescence, artifact counterscreen | shares compounds with FBA Mtb inh | AID 652145; call rule not given here
# * marks the source's active call; other numbers are inactive results; i = inactive; . = no result shown; + = active, no number. Compounds with a hit are over-represented: about 3.9% of the library has one in this group of screens. Unless noted, no stated cut-off is given here; in the data, active means inhibition above about 27%; inactive means the rest.
SMILES,Vc quorum ag,SARS 3CLpro inh,GDH-TPI counter-1,PrPC surface inh,FBA Mtb inh,Mtb FBA inh conf,GDH-TPI counter-2,others
O=C(Cn1c2c(c(-c3ccccc3Cl)cc1=O)CCC2)NCC1CCCO1 (centres undefined),0,-2,18,-3,11,.,.,
NNC(=O)c1cc(-c2cccs2)nc2ccccc12,i,-4,26,9,44*,110*,92*,
C[C@H]1[C@H](NC(=O)c2ccc(Cl)cc2)CC[C@@]23CCCN2C(=O)CCC[C@@H]13,.,.,.,-5,.,.,.,
CCSc1n[nH]c2nc3c(c(=O)n12)C1(CCCCC1)Cc1ccccc1-3,0,2,15,0,5,.,.,
COc1ccc2cc(C(=O)CS(=O)(=O)c3ccccc3)c(=O)oc2c1,-11,1,23,-7,57*,56*,46*,
O=C(O)c1ccc(-n2cc(-c3cc4ccccc4oc3=O)[nH]c2=S)cc1,0,8,23,6,32*,139*,99*,
O=C(O)c1ccc2c(c1)C(=O)N(CCCCCCCN1C(=O)c3ccc(C(=O)O)cc3C1=O)C2=O,0,4,2,-6,-1,.,.,
CN(C)[C@H]1CCN(c2ccc3c(c2)OCCCN(C2CC2)S3(=O)=O)C1,.,.,.,-9,.,.,.,
Cc1sc2nc(-c3ccccn3)[nH]c(=O)c2c1-c1ccccc1,-1,1,7,22,31*,46*,37*,
CCOC(=O)CCc1c(C)n(CC)c2cc(-c3ccccc3OC)nn2c1=O,i,-4,8,6,67*,+,+,
Cc1cc(NS(=O)(=O)c2ccc(NC(=O)c3cc4c(=O)n5ccccc5nc4s3)cc2)nc(C)n1,-1,-1,11,-9,18,.,.,
CC(=O)NC(c1ccco1)c1cc(Cl)c2ccccc2c1O (centres undefined),-1,.,12,2,37*,+,+,
COc1cccc(C(NC(C)=O)c2nc(-c3csc4ccccc34)cs2)c1 (centres undefined),0,.,5,-2,-4,.,.,
COc1ccc(OC)c(/C=N/NC(=O)c2c(C)nc3ccc(C)cn23)c1,0,0,30,8,78*,105*,88*,
CNS(=O)(=O)c1ccc2c3c(cccc13)C(=O)N2,i,2,17,-8,56*,17,4,GDH-TPI DR=2.9*
CCOc1ccc(-n2c(COc3ccccc3)nnc2SCC(=O)Nc2ccc3c(c2)OCCO3)cc1,.,.,.,5,.,.,.,
c1cc(-c2ccc3c(c2)CCO3)n2cnnc2c1,0,.,4,-8,15,.,.,
Cc1ccc2nc(-c3ccccc3)cc(C(=O)NCC3CCCO3)c2c1 (centres undefined),-1,4,7,-3,41*,81*,86*,
CC(C)C[C@H]1CN(CCCC[C@H]2CNC(=O)C(=O)N2CCC2CCCCC2)C(=O)C(=O)N1CCc1ccccc1,.,.,.,-3,.,.,.,
CC(C)(C)c1ccc(-c2nc(C#N)c(NCCCn3ccnc3)o2)cc1,-1,-1,11,-6,40*,108*,103*,
C/C(=N\NC(=O)c1cc(-c2cccs2)nc2ccccc12)c1ccccn1,i,0,18,6,34*,99*,92*,
Cc1cc(C)c2nc3nc(C)c(C)cc3c(N)c2c1,-1,-5,-5,-14,29*,76*,48*,
Cc1ccc2[nH]c3c(=O)n(N)c(C)nc3c2c1,0,-3,14,7,41*,39*,27*,
Cc1cccc(-c2cccc3c4c([nH]c23)[C@@H]2C[C@H]3[C@@H](CN2CC4)[C@H](C)ON3C)c1,.,.,.,-6,.,.,.,
O=C(N=Nc1c(O)[nH]c2ccc(F)cc12)c1ccc(NS(=O)(=O)c2cccs2)cc1,1,.,11,-3,1,.,.,
SMILES,Vc quorum ag,SARS 3CLpro inh,GDH-TPI counter-1,PrPC surface inh,FBA Mtb inh,Mtb FBA inh conf,GDH-TPI counter-2,others
O=Cc1ccc(-c2nc3ccccc3s2)o1,8,3,18,-2,33*,31*,30*,
O=c1oc(-c2ccccc2)cc2ccccc12,0,.,11,1,44*,71*,47*,
CCC(CC)C(=O)NN(C(=O)c1ccncc1)C1CC(=O)N(c2ccccc2)C1=O (centres undefined),i,1,2,7,0,.,.,
COc1ccc(-n2cc(CN[C@H]3CCCCNC3=O)c(-c3cccc(F)c3)n2)cc1,i,0,6,-1,57*,-4,-1,
CC(=O)Nc1nc(CC(C)C)cc(-c2ccco2)c1C#N,1,3,-3,4,50*,177*,146*,
O=C(/C=C/c1ccccc1Cl)Nc1cccc(S(=O)(=O)NC2=NCCCCC2)c1,0,6,0,3,-1,.,.,
CC(=O)c1c(C)[nH]c(C(=O)COC(=O)c2c(-c3ccccc3)noc2C)c1C,i,.,6,4,0,.,.,
Cc1cc(N2CCOCC2)nc2ccc(NC(=O)CCC(=O)N3CCCCC3)cc12,-1,1,-1,0,37*,44*,33*,
COc1ccc(C(=O)NNC(=O)c2cc(C)nc3ccccc23)cc1,-2,.,7,-7,3,.,.,
COc1ccc(OC)c(NC(=O)Nc2nc(C(N)CCc3ccccc3)cs2)c1 (centres undefined),i,.,8,2,0,.,.,
COc1cccc(CNn2c(-c3cccc(C)c3)nc3ccccc3c2=O)c1O,2,-2,-8,-6,-2,.,.,
O=C1CC(C(=O)Nc2ccc(Br)cc2)C2(CCCC2)O1 (centres undefined),.,-1,.,3,.,.,.,
Cc1cccc(-c2cc(NCCc3cccnc3)n3nccc3n2)c1,i,.,4,3,32*,46*,35*,
COc1ccc(NC(=O)CC2C(=O)N(C)C(=S)N2Cc2ccc3c(c2)OCO3)cc1 (centres undefined),0,2,5,3,80*,39*,33*,
O=C(NN1C(=O)NC2(CCCCC2)C1=O)c1ccc(-c2ccc(Cl)cc2)o1,-1,.,8,-15,35*,157*,124*,
Cc1nn(-c2ccccc2)c(N)c1N=Nc1cccnc1,i,-1,23,-80,-2,.,.,
CCC(COC)NCc1cn(-c2ccc(OC)cc2)nc1-c1cccc(F)c1 (centres undefined),i,2,-4,-4,15,.,.,
OC[C@H]1O[C@@H](Oc2ccc(O)cc2)[C@H](O)[C@@H](O)[C@@H]1O,0,.,-6,4,-1,.,.,
